The structures appear in SMILES notation. Active and inactive are the calls of the source.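 How the source made its calls: active means compounds that lower survival of HCT116 colon cancer cells in the luminescence readout, no numeric limit stated; inactive means the rest.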

This experiment can be described thus: HCT116 colon cancer cell growth inhibition, primary screen, CellTiter-Glo luminescence, NPC library (AID 1117342). Conditions: at 20 µM (top of the series). Background: In ATP-based viability assays light output follows the ATP content of the culture.
For `CCCCCCCC/C=C/C(=O)O`, the inhibition of viability was 5.93% (inactive).
On to `O=C(OCC(COC(=O)c1cccnc1)(COC(=O)c1cccnc1)COC(=O)c1cccnc1)c1cccnc1`, for which the inhibition of viability was 17.4% (inactive).
`CCCCC(O)/C=C(C)/C=C/C=C/C(=O)N1CCCC1=O` (centres undefined): the inhibition of viability is 37.5% (inactive).
As to `CCCCCCCC/C=C\CCCCCCCCN`, the inhibition of viability was 33.8% (inactive).
The value for `C[N+](C)(CCOc1ccccc1)Cc1cccs1` was 27.5% (inactive); that for `CCCOc1ccc2c(c1)CC[C@@H]1[C@@H]2CC[C@]2(C)C(OC)CC[C@@H]12` (some centres undefined) was 56% (active).
`NS(=O)(=O)c1ccc(Cl)c(S(N)(=O)=O)c1`: the inhibition of viability is -6% (inactive).
The value for `COc1ccc2c(c1)c(CC(=O)OC/C=C(\C)CC/C=C(\C)CCC=C(C)C)c(C)n2C(=O)c1ccc(Cl)cc1` was 4.5% (inactive); that for `O=S(=O)(O)CC(S)CS` (centres undefined) was 4.3% (inactive); that for `Cc1ccc2ccc(Cl)cc2n1` was 2.4% (inactive).
In the case of `NC(=O)NS(=O)(=O)c1ccc(Cl)cc1`, the inhibition of viability was 2.5% (inactive).
On to `COc1cccc(CCc2ccccc2OCC(CN(C)C)OC(=O)CCC(=O)O)c1` (centres undefined), for which the inhibition of viability is 72.9% (active).
The value for `Cc1cc(O)c(Cl)c(C)c1Cl` was -6.7% (inactive).
For `COc1cccc2c1C(=O)c1c(O)c3c(c(O)c1C2=O)C[C@@](O)(C(=O)CO)C[C@@H]3O[C@H]1C[C@H](N)[C@H](O[C@@H]2CCCCO2)[C@H](C)O1`, the inhibition of viability was 66.5% (active).
In the case of `CCCCCCCCCC(=O)O`, the inhibition of viability was 7.9% (inactive).
Turning to `O=C(CCN1CCC(c2ccccc2)C1)c1ccc2c(c1)OCCO2` (centres undefined), the inhibition of viability was -10.2% (inactive).
As for `CNC(=O)c1cnn(-c2nc(N)c3ncn([C@@H]4O[C@H](CO)[C@@H](O)[C@H]4O)c3n2)c1`, the inhibition of viability is 1% (inactive).
`O=C(O)Cc1cn(-c2ccccc2)nc1-c1ccc(Cl)cc1`: the inhibition of viability was 16.8% (inactive).
Take `CC1(S(=O)(=O)O)CC(=O)c2ccccc2C1=O` (centres undefined): the inhibition of viability is 99.2% (active).
The value for `OCCCc1ccccc1` was -1.15% (inactive).
The value for `NC(N)=NN=C(/C=C/c1ccc([N+](=O)[O-])o1)/C=C/c1ccc([N+](=O)[O-])o1` was 99.5% (active); that for `O=C1c2ccccc2CCc2ccccc21` was 4.6% (inactive); that for `Oc1ccccc1` was -11.1% (inactive).
For the compound `CCOC(=O)c1ccc(NC(=O)CN2CCCCC2)cc1`, the inhibition of viability was 50.7% (active).
Consider `COc1ccccc1OC(=O)Oc1ccccc1OC`, for which the inhibition of viability was 3.6% (inactive).
The value for `CC1(C)CO[C@@H](CC(=O)O)CN1` was 7.17% (inactive); that for `CCCCN=C(N)N=C(N)N` was 3.4% (inactive).
As for `O=C(O)CCC(=O)C(=O)O`, the inhibition of viability is -1.4% (inactive).
Regarding `Cc1ccc(CCn2c3c(c4cc(Cl)ccc42)CN(C)CC3)cn1`, the inhibition of viability was 62.1% (active).
The value for `C[C@@H](N)C(=O)O` was 11.2% (inactive).
For `CCc1nnc(NS(=O)(=O)c2ccc(N)cc2)s1`, the inhibition of viability is -13.8% (inactive).
For the compound `NS(=O)(=O)c1cc(-c2nn[nH]n2)c(NCc2cccs2)cc1Cl`, the inhibition of viability is -19.7% (inactive).
On to `O=C(O)CNC(=O)CNC(=O)CNC(=O)CSC(=O)c1ccccc1`, for which the inhibition of viability was 0.6% (inactive).
For `CCCCCCCCCCCCCCCCCCN(C)C`, the inhibition of viability is 43.3% (inactive).
Regarding `Oc1cccc(-c2c3nc(c(-c4cccc(O)c4)c4ccc([nH]4)c(-c4cccc(O)c4)c4nc(c(-c5cccc(O)c5)c5ccc2[nH]5)CC4)C=C3)c1`, the inhibition of viability was 109% (active).
For `C=CCNc1nc(NCC=C)nc(N2CCN(C(c3ccc(F)cc3)c3ccc(F)cc3)CC2)n1`, the inhibition of viability was 49.1% (inactive).
Consider `O=C(CCN1CCN(CCO)CC1)N1c2ccccc2Sc2ccc(C(F)(F)F)cc21`, for which the inhibition of viability is 49.2% (inactive).
As to `COc1ccc(OC(=O)N(CC(=O)O)Cc2ccc(OCCc3nc(-c4ccccc4)oc3C)cc2)cc1`, the inhibition of viability is 86.4% (active).
For `Oc1ccc(CCNCCCCCCNCCc2ccccc2)cc1O`, the inhibition of viability is 83.5% (active).
